Where a name gives a salt, the structure may show the parent alone.

This is an account of results in the supplement of paper PMC3414501.

The test system of experiment [1] is S. cerevisiae SK1 pCDA2-eGFP (USY613), sporulating. The experiment is described as follows: CDA2-GFP sporulation assay sensitivity score (z-score vs DMSO controls); higher = stronger inhibition of sporulation, active = hit call of the paper.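 Also: active if sensitivity score above 5.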
For experiment [2], the system named is S. cerevisiae AD1-9 (efflux-pump deficient), vegetative growth in YPD. The experiment is described as follows: growth sensitivity score (doubling time z-score vs DMSO controls); higher = slower growth, strongly negative scores also mark growth inhibition (complete suppression), active = hit call of the paper. In short, it runs like this: (§1)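 Rich medium in microtiter plates was seeded with Saccharomyces cerevisiae strains BY4741 and AD1-9 at an OD600 of 0.065, and compounds were added as a 1:100 dilution of DMSO stock. A Tecan GENios reader recorded optical density every 15 min for 24 hours, with eight solvent-only wells in each experiment. Average doubling time was the time to reach a set generation point divided by generation number. The growth sensitivity score was the compound mean minus the solvent-only mean, divided by the solvent-only standard deviation.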

Experiment [3] concerns S. cerevisiae BY4741 (wild-type), vegetative growth in YPD. The experiment is described as above. In short, it runs like this: as §1
The mark [4] stands for this setting: stock concentration (mM, diluted 1:100): 10.1.
Where [5] appears, read: stock concentration (mM, diluted 1:100): 19.9.
Setting [6] is: stock concentration (mM, diluted 1:100): 7.7.
Where [7] appears, read: stock concentration (mM, diluted 1:100): 7.3.
The mark [8] stands for this setting: stock concentration (mM, diluted 1:100): 10.
The mark [9] stands for this setting: stock concentration (mM, diluted 1:100): 11.3.
The mark [10] stands for this setting: stock concentration (mM, diluted 1:100): 8.9.
Where [11] appears, read: stock concentration (mM, diluted 1:100): 7.6.
The mark [12] stands for this setting: stock concentration (mM, diluted 1:100): 9.
Setting [13] is: stock concentration (mM, diluted 1:100): 8.7.
The mark [14] stands for this setting: stock concentration (mM, diluted 1:100): 9.8.

On to `CC(NC(C)(C)C)C(=O)c1cccc(Cl)c1` (stereo not drawn) [Amfebutamone hydrochloride], for which, in experiment [1] (setting [4]), the “CDA2-GFP sporulation assay sensitivity score” value is 0.84 (inactive). For the same compound, the growth sensitivity score in experiment [2] (setting [4]) is 0.01 (inactive); in experiment [3] (setting [4]), -0.7 (inactive).

With `Cc1ccc(-c2nc3ccc(C)cn3c2CC(=O)N(C)C)cc1` [Zolpidem tartrate], the “CDA2-GFP sporulation assay sensitivity score” value in experiment [1] (setting [5]) was 1.79 (inactive). The growth sensitivity score in experiment [2] (setting [5]) was -1.48 (inactive); in experiment [3] (setting [5]) it was -0.6 (inactive).

Take `CCC(COC(=O)c1cc(OC)c(OC)c(OC)c1)(c1ccccc1)N(C)C` (stereo not drawn) [Trimebutine maleate]: the “CDA2-GFP sporulation assay sensitivity score” value in experiment [1] (setting [6]) was 0.35 (inactive). The results for the growth sensitivity score in experiment [2] (setting [6]) and in experiment [3] (setting [6]) were 3.33 (active) and 0.59 (inactive), respectively.

With `CN1[C@@H]2CC(OC(=O)[C@H](CO)c3ccccc3)C[C@H]1[C@@H]1O[C@@H]12` (stereo partly drawn), the “CDA2-GFP sporulation assay sensitivity score” value in experiment [1] (setting [7]) is -0.1 (inactive). Besides, the growth sensitivity score in experiment [2] (setting [7]) is -1.56 (inactive); in experiment [3] (setting [7]), -0.06 (inactive).

For `CCOC(=O)c1cncn1[C@H](C)c1ccccc1` [Etomidate], in experiment [1] (setting [4]), the “CDA2-GFP sporulation assay sensitivity score” value is 6.33 (active). Further, the figures for the growth sensitivity score in experiment [2] (setting [4]) and in experiment [3] (setting [4]) were 7.78 (active) and 2.21 (active), respectively.

Take `COc1cc2c(cc1OC)[C@@]13CCN4CC5=CCO[C@H]6CC(=O)N2[C@H]1[C@H]6[C@H]5C[C@H]43` [Brucine]: the “CDA2-GFP sporulation assay sensitivity score” value in experiment [1] (setting [8]) is -1.75 (inactive). The growth sensitivity score in experiment [2] (setting [8]) is -0.99 (inactive); in experiment [3] (setting [8]), 0.41 (inactive).

As for `CCN(C(C)=O)c1cccc(-c2ccnc3c(C#N)cnn23)c1` [Zaleplon], the “CDA2-GFP sporulation assay sensitivity score” value in experiment [1] (setting [8]) is 6.36 (inactive). For the same compound, the values for the growth sensitivity score in experiment [2] (setting [8]) and in experiment [3] (setting [8]) were -0.13 (inactive) and -0.43 (inactive), respectively.

Consider `COc1ccc(CCN)cc1OC` [Homoveratrylamine], for which the “CDA2-GFP sporulation assay sensitivity score” value in experiment [1] (setting [8]) is -0.12 (inactive). Besides, the growth sensitivity score in experiment [2] (setting [8]) was -1.46 (inactive); in experiment [3] (setting [8]), -1.07 (inactive).

`CNC(=O)Oc1ccc2c(c1)[C@]1(C)CCN(C)[C@@H]1N2C` [Physostigmine]: the “CDA2-GFP sporulation assay sensitivity score” value in experiment [1] (setting [8]) was 0.21 (inactive). For the same compound, the growth sensitivity score in experiment [2] (setting [8]) is -0.52 (inactive); in experiment [3] (setting [8]), -1.51 (inactive).

Regarding `Cc1nnc2n1-c1ccc(Cl)cc1C(c1ccccc1)=NC2` [Alprazolam], in experiment [1] (setting [8]), the “CDA2-GFP sporulation assay sensitivity score” value was 0.37 (inactive). The growth sensitivity score is 5.38 (active) in experiment [2] (setting [8]) and 0.23 (inactive) in experiment [3] (setting [8]).

With `CC(C)CC(N(C)C)C1(c2ccc(Cl)cc2)CCC1` (stereo not drawn) [Sibutramine], the “CDA2-GFP sporulation assay sensitivity score” value in experiment [1] (setting [9]) was 3.27 (inactive). The growth sensitivity score in experiment [2] (setting [9]) is 5.47 (active); in experiment [3] (setting [9]), 3.69 (active).

For the compound `COc1ccc(C(CN(C)C)C2(O)CCCCC2)cc1` (stereo not drawn) [Venlafaxine hydrochloride], the “CDA2-GFP sporulation assay sensitivity score” value in experiment [1] (setting [10]) is -0.02 (inactive). The growth sensitivity score was -1.06 (inactive) in experiment [2] (setting [10]) and -0.63 (inactive) in experiment [3] (setting [10]).

Turning to `CN1CC[C@]23CCCC[C@H]2[C@H]1Cc1ccc(O)cc13` [Levorphanol tartrate], the “CDA2-GFP sporulation assay sensitivity score” value in experiment [1] (setting [11]) is -2.67 (inactive). Also, the growth sensitivity score in experiment [2] (setting [11]) is -1.11 (inactive); in experiment [3] (setting [11]), -0.24 (inactive).

Consider `CC(C)[C@]12O[C@H]1[C@@H]1O[C@]13[C@]1(O[C@H]1C[C@H]1C4=C(CC[C@@]13C)C(=O)OC4)[C@@H]2O` [Triptolide], for which the “CDA2-GFP sporulation assay sensitivity score” value in experiment [1] (setting [8]) is -1.02 (inactive). The growth sensitivity score in experiment [2] (setting [8]) is -2.17; in experiment [3] (setting [8]) it was -0.92 (inactive).

`C=C(C)CN1CC[C@]23c4c5ccc(O)c4O[C@H]2c2[nH]c4ccccc4c2C[C@@]3(O)C1C5`: in experiment [1] (setting [4]), the “CDA2-GFP sporulation assay sensitivity score” value was 4.94 (inactive). Besides, the growth sensitivity score in experiment [2] (setting [4]) is 11.1 (active); in experiment [3] (setting [4]) it was 0.61 (inactive).

Consider `Cc1ncc2n1-c1ccc(Cl)cc1C(c1ccccc1F)=NC2` [Midazolam hydrochloride], for which the “CDA2-GFP sporulation assay sensitivity score” value in experiment [1] (setting [12]) is 6.54 (active). For the same compound, the growth sensitivity score in experiment [2] (setting [12]) is 12.1 (active); in experiment [3] (setting [12]) it was 0.95 (inactive).

Consider `C[C@]12CC[C@H]3[C@@H](CCC4=CC(=O)CC[C@@H]43)[C@@H]1CC[C@@H]2O` [19-Nortestosterone], for which the “CDA2-GFP sporulation assay sensitivity score” value in experiment [1] (setting [8]) was 1.91 (inactive). Further, the growth sensitivity score was 5.3 (active) in experiment [2] (setting [8]) and 2.24 (active) in experiment [3] (setting [8]).

On to `CC(NC(C)(C)C)C(=O)c1cccc(Cl)c1` (stereo not drawn) [Bupropion hydrochloride], for which the “CDA2-GFP sporulation assay sensitivity score” value in experiment [1] (setting [13]) is 3.2 (inactive). Moreover, the growth sensitivity score in experiment [2] (setting [13]) was -0.08 (inactive); in experiment [3] (setting [13]) it was -0.87 (inactive).

Consider `C#CCN(C)[C@H](C)Cc1ccccc1` [Selegiline], for which, in experiment [1] (setting [8]), the “CDA2-GFP sporulation assay sensitivity score” value is -0.13 (inactive). For the same compound, the growth sensitivity score in experiment [2] (setting [8]) is -1.83 (inactive); in experiment [3] (setting [8]) it was 0.07 (inactive).

In the case of `c1ccc2c3c([nH]c2c1)CNCC3` [Tryptoline], the “CDA2-GFP sporulation assay sensitivity score” value in experiment [1] (setting [8]) was 11.7 (active). The growth sensitivity score in experiment [2] (setting [8]) was -1.27 (inactive); in experiment [3] (setting [8]), -1.07 (inactive).

Take `C[C@]12CCC(=O)C=C1CC[C@@H]1[C@@H]2CC[C@@]2(C)[C@H]1CC[C@]2(C)O` [Methyltestosterone]: the “CDA2-GFP sporulation assay sensitivity score” value in experiment [1] (setting [8]) is 3.87 (inactive). For the same compound, the growth sensitivity score in experiment [2] (setting [8]) is 32.3 (active); in experiment [3] (setting [8]), 3.83 (active).

In the case of `CN1CC[C@]2(c3cccc(O)c3)Cc3nc4ccccc4cc3C[C@H]2C1`, the “CDA2-GFP sporulation assay sensitivity score” value in experiment [1] (setting [14]) was 5.85 (inactive). Also, the growth sensitivity score was -2.02 in experiment [2] (setting [14]) and 0.13 (inactive) in experiment [3] (setting [14]).

`Oc1cc2c(cc1O)[C@H]1c3ccccc3CN[C@@H]1CC2`: the “CDA2-GFP sporulation assay sensitivity score” value in experiment [1] (setting [8]) was -1.42 (inactive). Besides, the results for the growth sensitivity score in experiment [2] (setting [8]) and in experiment [3] (setting [8]) were 0.66 (inactive) and 0.31 (inactive), respectively.

For the compound `c1ccc(Cn2ccnc2)cc1` [1-Benzylimidazole], the “CDA2-GFP sporulation assay sensitivity score” value in experiment [1] (setting [8]) is 2.48 (inactive). The growth sensitivity score in experiment [2] (setting [8]) was -1.25 (inactive); in experiment [3] (setting [8]) it was -1.22 (inactive).

With `c1ccc2c(c1)Nc1ccccc1S2` [Phenothiazine], the “CDA2-GFP sporulation assay sensitivity score” value in experiment [1] (setting [8]) is 3.38 (inactive). The growth sensitivity score in experiment [2] (setting [8]) is 11.7 (active); in experiment [3] (setting [8]), 5.99 (active).

For the compound `CC[C@@H](C(N)=O)N1CCCC1=O` [Levetiracetam], the “CDA2-GFP sporulation assay sensitivity score” value in experiment [1] (setting [4]) was 1.7 (inactive). The values for the growth sensitivity score in experiment [2] (setting [4]) and in experiment [3] (setting [4]) were -2.51 and -1.26 (inactive), respectively.
